Screening results: PubChem BioAssay, National Center for Advancing Translational Sciences (NCATS)
DT40 TDP1 CPT: growth inhibition of DT40 Tdp1-/-;hTDP1 cells with camptothecin (screen for TDP1 inhibitors). hit rate 12% among 420,000. Potency, µM (doses to about 46.2 µM), hits mostly inhibitors. chicken DT40 Tdp1-/-;hTDP1 cells + 20 nM CPT, ATP luminescence, 48 h; also: nearly all actives have a fitted effect of over 55% in size
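Chicken DT40 Tdp1-/- cells stably complemented with human TDP1 were seeded at 400 cells/well in medium containing 20 nM camptothecin, exposed to pin-transferred compounds, and grown at 37 °C for at least 48 hr. Viability was read as ATP luminescence.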
TDP1 cell noCPT: qHTS for Inhibitors of human tyrosyl-DNA phosphodiesterase 1 (TDP1): qHTS in cells in absence of CPT; Potency, µM (series often up to 46.2 µM), hits mostly inhibitors; AID 686978, 2013; hit rate 15% among 420,000; DT40 Tdp1-/- hTDP1 cells, no CPT, ATP luminescence, 48 h; also: nearly all actives have a fitted effect of over 55% in size
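Luminescent ATP content (CellTiter-Glo) served as the growth readout. Knockout chicken DT40 cells expressing human TDP1 were exposed to compounds without camptothecin for a minimum 48 hr at 37 °C.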
HT1080 IDH1KD tx: kills HT-1080 cells with IDH1 knockdown; HT-1080 IDH1 knockdown viability, ATP luminescence, 48 h; Potency, µM (highest dose often 46.1 µM), usual class: cytotoxic; hit rate 2% among 360,000; AID 686971
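% activity derives from luminescence (CellTiter-Glo), normalised to DMSO and no-cell wells. HT-1080-IDH1KD cells, 750/well, had 48 h compound exposure at 37 °C.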
HT1080-NT tox: kills 2HG-producing HT-1080-NT fibrosarcoma cells; HT-1080-NT fibrosarcoma viability, CellTiter-Glo ATP luminescence, 48 h; Potency, µM (highest dose often 46.1 µM), usual class: cytotoxic; hit rate 1.6% among 360,000; AID 686970;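 also: NT is the 2HG producing partner of a matched IDH1 knockdown line; nearly all actives have a fitted effect of over 55% in size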
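HT-1080-NT fibrosarcoma cells (2HG-overproducing), 750 cells/well in RPMI with 5% FBS, dosed after 2 h and incubated 48 h at 37C. CellTiter-Glo luminescence normalized to DMSO and no-cell wells; concentration-response curves fitted and classed.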
IL-1B inflam inh: blocks inflammasome-driven IL-1 beta release | THP-1 LPS/ATP IL-1B secretion, AlphaLISA, 16 h; stronger effect = lower value | activity change, % at 57.5 µM | hit rate 4.7% among 360,000; in the data active = activity change below about -50%; inconclusive = mostly about -30% to -49%
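THP-1 cells pretreated 1 hr with compounds (up to 57.5 uM final), then stimulated with LPS (250 ng/mL final) plus ATP (1.25 mM final); secreted IL-1B measured by AlphaLISA after 16 hr, decreased signal indicating inhibition.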
Each line names hits and unclear results; the compound was inactive in the other large screens; ! = a repeat was not active. Hits are enriched below; roughly 19% of the tested compounds scored in any of these assays. Unless noted, calls follow the shape of the dose curve; as a rule, active = well fitted curve in the direction sought with a large enough effect; inconclusive = small, poorly fitted or top-dose-only effect, or another doubt; inactive = no such curve, though single readings can be large; an effect the other way counts as inactive or inconclusive.

C/C(=N\Nc1nccnc1Cl)c1ccc([N+](=O)[O-])cc1	none
Cc1nc2c(C)cccn2c1/C(O)=C1\C(=O)C(=O)N(CCN(C)C)C1c1ccccc1 (stereo unspecified)	none
O=C(NCC1OCCc2ccccc21)c1ccc(NC(=O)c2cccc(Br)c2)cc1 (stereo unspecified)	DT40 TDP1 CPT 7.3µM, TDP1 cell noCPT 7.3µM
CC(C)(C)C(=O)N1CCN(c2ccnc3cc(Cl)ccc23)CC1	DT40 TDP1 CPT inconclusive, TDP1 cell noCPT inconclusive
O=C1C2C(c3ccccc3)CC=CC2[C@H](c2ccoc2)N1Cc1ccccc1 (stereo partly specified)	DT40 TDP1 CPT inconclusive, TDP1 cell noCPT inconclusive
COc1ccc(N2CCN(C(=O)CCS(=O)(=O)c3ccc4c(c3)CCN4C(=O)C3CC3)CC2)cc1	DT40 TDP1 CPT inconclusive, TDP1 cell noCPT inconclusive
Cc1sc2nc(SCCN(C)C)n(-c3ccccc3)c(=O)c2c1-c1ccc(F)cc1	DT40 TDP1 CPT 18.4µM, TDP1 cell noCPT 25.9µM
O=C(COC(=O)CNC(=O)c1ccco1)NCc1ccc(F)cc1	none
CCCCCCCCn1c2c(c(=N)c3ccccc31)CCC2	DT40 TDP1 CPT 0.41µM, TDP1 cell noCPT 0.41µM, HT1080 IDH1KD tx 9.2µM, HT1080-NT tox 23µM, IL-1B inflam inh -96
Cc1cc(C)n(-c2cccc(C(=O)NCC3Cc4cccc(-c5cccnc5)c4O3)c2)n1 (stereo unspecified)	DT40 TDP1 CPT inconclusive, TDP1 cell noCPT 15µM (no result: HT1080 IDH1KD tx, HT1080-NT tox, IL-1B inflam inh)
Cc1occc1C(=O)N/N=C/c1ccc(N(C)C)cc1	HT1080 IDH1KD tx 23µM, HT1080-NT tox inconclusive
Cc1cc(Br)ccc1NC(=O)Cn1cc(S(=O)(=O)N2CCN(c3ccccc3F)CC2)c2ccccc2c1=O	none (no result: HT1080 IDH1KD tx, HT1080-NT tox, IL-1B inflam inh)
CC(=O)OC1C(=O)N(Cc2ccccc2)C1c1ccc(C)cc1 (stereo unspecified)	DT40 TDP1 CPT inconclusive, TDP1 cell noCPT inconclusive
O=C(Nc1ccc(Br)c2ccccc12)c1ccc2ccccc2c1O	DT40 TDP1 CPT 8.2µM, TDP1 cell noCPT 8.2µM, HT1080 IDH1KD tx inconclusive, HT1080-NT tox inconclusive, IL-1B inflam inh -51
CN(CC(=O)Nc1cccc(F)c1)C(=O)c1ccc(NC2CC2)c([N+](=O)[O-])c1	DT40 TDP1 CPT inconclusive
COc1ccccc1NC(=O)N(CCN1CCOCC1)Cc1cc2cc(C)cc(C)c2[nH]c1=O	none
OC(COC(c1ccc(Cl)cc1)c1ccc(Cl)cc1)CN1CCN(c2ccccn2)CC1 (stereo unspecified)	DT40 TDP1 CPT inconclusive, TDP1 cell noCPT 16µM, HT1080 IDH1KD tx inconclusive, HT1080-NT tox inconclusive, IL-1B inflam inh -84
CN(C)CCCNc1ncnc2oc(-c3ccccc3)c(-c3ccccc3)c12	DT40 TDP1 CPT inconclusive, TDP1 cell noCPT inconclusive, HT1080 IDH1KD tx 23µM, HT1080-NT tox inconclusive, IL-1B inflam inh -83
CCOC(=O)Cc1nn(CCc2ccccn2)c(=O)c2ccccc12	none
Cc1cc(C)n(C(C)CC(=O)NCc2ccc(Cl)cc2)n1 (stereo unspecified)	none (no result: HT1080 IDH1KD tx, HT1080-NT tox, IL-1B inflam inh)
COc1ccc(OC)c(C2Nc3c(C)cc(C)cc3-c3cc(C)nn32)c1 (stereo unspecified)	DT40 TDP1 CPT 16µM, TDP1 cell noCPT 21µM (no result: HT1080 IDH1KD tx, HT1080-NT tox, IL-1B inflam inh)
Cn1c(-c2ccccc2)cnc1NCc1cc(Cl)ccc1O	IL-1B inflam inh -55
O=C1c2ccccc2-c2nc3ccccc3cc21	DT40 TDP1 CPT inconclusive, TDP1 cell noCPT inconclusive
OCC1CCCN(Cc2cn(Cc3ccccc3)nc2-c2cc3ccccc3o2)C1 (stereo unspecified)	TDP1 cell noCPT inconclusive, IL-1B inflam inh -62
CC(C)n1c(SCC(=O)Nc2nc3c(s2)CCCC3)nc2c1c(=O)n(C)c(=O)n2C	DT40 TDP1 CPT 12µM, TDP1 cell noCPT 2.9µM, HT1080 IDH1KD tx inconclusive, HT1080-NT tox inconclusive, IL-1B inflam inh inconclusive
CN1CCN(C(=O)/C=C/c2ccc(Cl)cc2)CC1	HT1080 IDH1KD tx inconclusive
O=C(c1cccc(S(=O)(=O)N2CCN(c3ccccc3)CC2)c1)N1CCCCCCC1	DT40 TDP1 CPT inconclusive, TDP1 cell noCPT 13µM
COc1ccc(OC)c(/C(O)=C/C(=O)C(=O)Nc2cc(C)cc(C)c2)c1	DT40 TDP1 CPT inconclusive, TDP1 cell noCPT 18.4µM
COC(=O)[C@@]12C[C@@H](CC(=O)NCc3ccccc3)C(=O)N(CCc3ccc(OC)c(OC)c3)C1=CCC(C)(C)C2	DT40 TDP1 CPT 13µM, TDP1 cell noCPT 13µM
CS(=O)(=O)N1CCCC(C(=O)Nc2ccc(F)cc2)C1 (stereo unspecified)	none
CCCCOCCCNC(=O)C1CCCCC1	none
CCOC(=O)[C@@H]1[C@H]2COc3ccc(Br)cc3[C@@H]2N2C(=O)N(c3ccc(F)cc3)C(=O)[C@]12C	TDP1 cell noCPT inconclusive
CCNC(=S)Nc1ccc(Cl)cc1	none
CCCOc1cccc(NC(=O)c2cc(C)oc2C)c1	DT40 TDP1 CPT 25.9µM, TDP1 cell noCPT 16.4µM
O=C(Nc1cccc(F)c1)Nc1ccnn1C1CCN(C(=O)c2cscn2)CC1	none
CNc1ccc(-c2cc(OC)ccc2OC)cn1	HT1080-NT tox inconclusive
COc1ccc(C(=O)NCCc2nnc3n2CCN(CC2CC=CCC2)CC3)cc1 (stereo unspecified)	none (no result: HT1080 IDH1KD tx, HT1080-NT tox, IL-1B inflam inh)
COc1ccc(CNc2ncc(-c3ccccc3)n2C)c(OC)c1OC	DT40 TDP1 CPT inconclusive, TDP1 cell noCPT 15µM
COCCCNC(=O)C[C@H]1C[C@H](C(=O)N2CCCCC2)[C@@]2(C)c3[nH]c4cc(-c5ccco5)ccc4c3CCN2C1=O	DT40 TDP1 CPT 16.4µM, TDP1 cell noCPT inconclusive
N#Cc1cc2ccccc2nc1SCC(=O)Nc1ccc(S(=O)(=O)N2CCCC2)cc1	DT40 TDP1 CPT 20.6µM, TDP1 cell noCPT 18.4µM
O=C(CN1CCN(C(=O)c2ccco2)CC1)Nc1ccccc1	none
Nc1nc(-c2ccccc2)cn1/N=C/c1ccccc1	DT40 TDP1 CPT inconclusive, TDP1 cell noCPT 23µM, HT1080 IDH1KD tx inconclusive, HT1080-NT tox inconclusive, IL-1B inflam inh inconclusive
O=C(N/N=C/c1cc(O)ccc1Br)c1cccnc1	DT40 TDP1 CPT 5.8µM, TDP1 cell noCPT 2.91µM, HT1080 IDH1KD tx inconclusive, HT1080-NT tox inconclusive
